The values that follow come from PMC7862700, “An all-to-all approach to the identification of sequence-specific readers for epigenetic DNA modifications on cytosine”.

Experiment in all cases: DAPPL (digital affinity profiling via proximity ligation, sequencing); 10 mM Tris-HCl pH 7.5, 50 mM NaCl, 1 mM DTT, 4% glycerol, room temperature, 30 min; GST-TFs on glutathione beads, 16-mer random dsDNA library, 0.1% formaldehyde crosslink after washing; high values mean tight binding
For one test, the target named is T1, FEV (Homo sapiens, UniProt Q99581 1-238).
T1 sequence: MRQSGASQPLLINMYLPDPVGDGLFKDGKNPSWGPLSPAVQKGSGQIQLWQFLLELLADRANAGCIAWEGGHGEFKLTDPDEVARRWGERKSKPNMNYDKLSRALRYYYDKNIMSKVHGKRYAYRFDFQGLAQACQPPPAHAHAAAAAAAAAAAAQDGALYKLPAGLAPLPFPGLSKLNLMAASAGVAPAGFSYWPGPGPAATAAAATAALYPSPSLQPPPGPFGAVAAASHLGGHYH
To be noted: protein: recombinant; tags: N-terminal GST; dsDNA, one strand shown. In short, it runs like this: (§1)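 Human transcription factors were made in yeast as GST fusions, captured on glutathione beads and barcoded with DNA. With a tag-only sample included, the pool was incubated with 200 nmole of a random double-stranded 16-mer DNA library in Tris/NaCl/DTT/glycerol buffer at room temperature for 30 min, then crosslinked with 0.1% formaldehyde after washing, ligated by proximity, amplified and sequenced. For binding signal, each hexamer's read frequency for a factor is divided by its frequency for the tag-only sample.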

The next test has as its target ETV5 (Homo sapiens, UniProt P41161 1-510). To be noted: protein: recombinant; tags: N-terminal GST; dsDNA, one strand shown. A digest of the protocol: as §1
The next test concerns the target HSF1 (Homo sapiens, UniProt Q00613 1-529). The settings on record: protein: recombinant; tags: N-terminal GST; chain copies: 3; dsDNA, one strand shown. In short, it runs like this: as §1
Another test concerns the target T2, SPIC (Homo sapiens, UniProt Q8N5J4 1-248).
T2 sequence: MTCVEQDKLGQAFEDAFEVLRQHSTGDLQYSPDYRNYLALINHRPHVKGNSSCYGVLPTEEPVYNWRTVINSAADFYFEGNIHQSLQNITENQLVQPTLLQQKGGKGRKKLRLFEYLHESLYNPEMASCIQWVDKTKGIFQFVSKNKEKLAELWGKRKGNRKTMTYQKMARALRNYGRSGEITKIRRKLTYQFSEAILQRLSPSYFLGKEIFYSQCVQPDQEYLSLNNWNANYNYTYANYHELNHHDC
The settings on record: protein: recombinant; tags: N-terminal GST; dsDNA, one strand shown. A digest of the protocol: as §1

The target in a further test is ELF4 (Homo sapiens, UniProt Q99607 1-663). The settings on record: protein: recombinant; tags: N-terminal GST; dsDNA, one strand shown. A digest of the protocol:
as §1

For another test, the target named is T3, ELK4 (Homo sapiens, UniProt P28324-2 1-405).
T3 sequence: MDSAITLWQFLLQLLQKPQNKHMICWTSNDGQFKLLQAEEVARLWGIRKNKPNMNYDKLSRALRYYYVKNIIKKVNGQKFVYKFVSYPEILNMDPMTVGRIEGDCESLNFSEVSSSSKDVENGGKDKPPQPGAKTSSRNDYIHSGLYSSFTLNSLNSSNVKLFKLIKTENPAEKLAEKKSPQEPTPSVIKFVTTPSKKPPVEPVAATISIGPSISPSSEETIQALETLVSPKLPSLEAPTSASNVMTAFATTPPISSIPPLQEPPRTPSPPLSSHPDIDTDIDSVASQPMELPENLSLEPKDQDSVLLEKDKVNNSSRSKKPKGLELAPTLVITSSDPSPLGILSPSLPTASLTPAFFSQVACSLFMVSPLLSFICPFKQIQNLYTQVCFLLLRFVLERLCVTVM
The settings on record: protein: recombinant; tags: N-terminal GST; dsDNA, one strand shown. A digest of the protocol:
as §1

The next test has as its target T4, ETV2 (Homo sapiens, UniProt O00321 1-342).
T4 sequence: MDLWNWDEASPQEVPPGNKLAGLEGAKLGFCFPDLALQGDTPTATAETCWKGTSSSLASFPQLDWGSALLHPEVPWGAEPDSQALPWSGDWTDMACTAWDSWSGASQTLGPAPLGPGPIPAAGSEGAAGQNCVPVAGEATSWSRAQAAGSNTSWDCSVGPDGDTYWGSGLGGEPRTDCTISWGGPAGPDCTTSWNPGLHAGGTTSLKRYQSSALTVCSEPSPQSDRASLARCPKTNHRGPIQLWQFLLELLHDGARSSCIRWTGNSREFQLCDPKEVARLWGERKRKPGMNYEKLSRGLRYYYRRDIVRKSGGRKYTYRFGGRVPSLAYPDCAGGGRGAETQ
The settings on record: protein: recombinant; tags: N-terminal GST; dsDNA, one strand shown. A digest of the protocol:
as §1

In a further test the target is T5, ELF3 (Homo sapiens, UniProt P78545 1-371).
T5 sequence: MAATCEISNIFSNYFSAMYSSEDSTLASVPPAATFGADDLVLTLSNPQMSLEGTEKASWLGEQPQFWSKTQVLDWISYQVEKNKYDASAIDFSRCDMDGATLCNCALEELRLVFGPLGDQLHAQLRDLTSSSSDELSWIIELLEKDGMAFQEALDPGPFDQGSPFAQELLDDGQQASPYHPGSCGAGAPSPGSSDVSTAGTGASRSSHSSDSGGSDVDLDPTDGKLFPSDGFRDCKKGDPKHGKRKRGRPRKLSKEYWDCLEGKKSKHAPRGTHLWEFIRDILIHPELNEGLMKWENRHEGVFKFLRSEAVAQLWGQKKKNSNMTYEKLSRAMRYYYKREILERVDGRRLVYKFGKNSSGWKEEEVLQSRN
To be noted: protein: recombinant; tags: N-terminal GST; dsDNA, one strand shown. In short, it runs like this:
as §1

Another test concerns the target CRX (Homo sapiens, UniProt O43186 1-299). The settings on record: protein: recombinant; tags: N-terminal GST; dsDNA, one strand shown. A digest of the protocol:
as §1

The target of a further test is ETV1 (Homo sapiens, UniProt P50549 1-477). To be noted: protein: recombinant; tags: N-terminal GST; dsDNA, one strand shown. In short, it runs like this:
as §1

Chain of ETV1 (P50549 whole entry): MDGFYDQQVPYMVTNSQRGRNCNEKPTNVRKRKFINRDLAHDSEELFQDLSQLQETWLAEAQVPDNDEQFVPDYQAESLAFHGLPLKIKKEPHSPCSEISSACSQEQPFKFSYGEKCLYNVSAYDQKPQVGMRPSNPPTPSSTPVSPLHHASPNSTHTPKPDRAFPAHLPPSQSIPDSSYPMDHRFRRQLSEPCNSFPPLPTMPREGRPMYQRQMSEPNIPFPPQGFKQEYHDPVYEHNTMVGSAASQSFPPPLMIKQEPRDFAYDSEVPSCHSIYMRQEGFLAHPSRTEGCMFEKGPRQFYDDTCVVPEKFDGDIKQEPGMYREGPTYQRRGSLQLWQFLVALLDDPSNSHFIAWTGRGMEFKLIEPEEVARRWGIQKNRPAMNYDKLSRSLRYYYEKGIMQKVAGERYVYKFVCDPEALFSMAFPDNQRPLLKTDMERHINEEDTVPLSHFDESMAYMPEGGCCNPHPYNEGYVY
Chain of HSF1 (Q00613 whole entry): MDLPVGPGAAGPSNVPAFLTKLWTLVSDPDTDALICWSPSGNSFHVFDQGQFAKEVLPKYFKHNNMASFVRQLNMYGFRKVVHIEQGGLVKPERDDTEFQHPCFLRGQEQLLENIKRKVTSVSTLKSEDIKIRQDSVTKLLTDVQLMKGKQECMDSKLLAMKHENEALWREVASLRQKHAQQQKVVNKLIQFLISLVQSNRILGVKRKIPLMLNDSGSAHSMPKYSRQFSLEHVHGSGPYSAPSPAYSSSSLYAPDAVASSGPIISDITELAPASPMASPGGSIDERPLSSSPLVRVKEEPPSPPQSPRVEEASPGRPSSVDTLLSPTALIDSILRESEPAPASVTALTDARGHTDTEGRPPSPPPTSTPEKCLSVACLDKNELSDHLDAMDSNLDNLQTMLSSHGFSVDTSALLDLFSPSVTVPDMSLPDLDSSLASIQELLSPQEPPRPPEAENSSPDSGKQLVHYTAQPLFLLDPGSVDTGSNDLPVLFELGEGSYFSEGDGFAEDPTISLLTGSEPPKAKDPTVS
Chain of ELF4 (Q99607 whole entry): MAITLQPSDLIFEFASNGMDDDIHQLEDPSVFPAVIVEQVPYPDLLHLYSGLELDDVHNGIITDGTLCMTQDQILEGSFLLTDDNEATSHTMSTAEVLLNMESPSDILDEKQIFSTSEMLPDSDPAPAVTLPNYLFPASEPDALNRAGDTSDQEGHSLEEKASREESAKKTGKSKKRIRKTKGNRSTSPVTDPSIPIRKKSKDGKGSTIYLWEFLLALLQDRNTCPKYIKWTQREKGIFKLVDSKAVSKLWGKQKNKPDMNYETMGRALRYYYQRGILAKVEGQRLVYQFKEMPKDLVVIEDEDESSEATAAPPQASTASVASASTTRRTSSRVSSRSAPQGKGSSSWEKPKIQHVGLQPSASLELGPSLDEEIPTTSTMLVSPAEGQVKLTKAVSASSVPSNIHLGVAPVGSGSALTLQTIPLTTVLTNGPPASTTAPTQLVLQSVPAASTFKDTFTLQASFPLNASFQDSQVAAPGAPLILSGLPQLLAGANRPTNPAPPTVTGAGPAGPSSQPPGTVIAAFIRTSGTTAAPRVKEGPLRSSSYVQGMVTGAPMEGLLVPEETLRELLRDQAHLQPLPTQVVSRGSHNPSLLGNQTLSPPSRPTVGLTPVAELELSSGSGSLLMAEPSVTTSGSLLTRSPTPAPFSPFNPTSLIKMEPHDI
Chain of CRX (O43186 whole entry): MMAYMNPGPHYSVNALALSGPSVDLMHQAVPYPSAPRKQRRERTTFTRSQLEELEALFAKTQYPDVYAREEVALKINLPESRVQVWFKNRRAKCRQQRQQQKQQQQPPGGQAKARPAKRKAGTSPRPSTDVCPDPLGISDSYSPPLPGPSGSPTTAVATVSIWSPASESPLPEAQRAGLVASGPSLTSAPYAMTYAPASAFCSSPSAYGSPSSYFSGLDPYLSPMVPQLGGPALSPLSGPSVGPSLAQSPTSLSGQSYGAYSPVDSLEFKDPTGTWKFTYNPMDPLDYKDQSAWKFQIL
Chain of ETV5 (P41161 whole entry): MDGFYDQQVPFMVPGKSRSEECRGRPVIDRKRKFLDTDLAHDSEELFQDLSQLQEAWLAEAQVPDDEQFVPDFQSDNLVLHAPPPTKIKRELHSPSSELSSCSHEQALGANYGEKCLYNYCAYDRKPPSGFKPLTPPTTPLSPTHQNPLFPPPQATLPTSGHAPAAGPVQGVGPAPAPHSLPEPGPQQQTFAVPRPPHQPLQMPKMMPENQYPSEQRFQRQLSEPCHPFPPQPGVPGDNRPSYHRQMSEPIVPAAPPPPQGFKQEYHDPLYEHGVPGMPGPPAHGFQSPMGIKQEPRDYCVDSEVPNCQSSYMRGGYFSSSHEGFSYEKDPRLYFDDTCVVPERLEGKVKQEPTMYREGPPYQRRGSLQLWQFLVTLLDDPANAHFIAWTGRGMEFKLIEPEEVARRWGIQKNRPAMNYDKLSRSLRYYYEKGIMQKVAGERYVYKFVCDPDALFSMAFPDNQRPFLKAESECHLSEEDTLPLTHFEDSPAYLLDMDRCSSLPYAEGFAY

CCATTA: the binding signal was 1.07 fold enrichment (6-mer frequency, TF over GST control) with FEV; 1.06 fold enrichment (6-mer frequency, TF over GST control) in the test with ETV5; 1.11 fold enrichment (6-mer frequency, TF over GST control) with HSF1; 1.16 fold enrichment (6-mer frequency, TF over GST control) with SPIC; 1.12 fold enrichment (6-mer frequency, TF over GST control) with ELF4; 1.24 fold enrichment (6-mer frequency, TF over GST control) in the test with ELK4. For the same sequence, the binding signal with ETV2 is 1.15 fold enrichment (6-mer frequency, TF over GST control); in the test with ELF3, 1.21 fold enrichment (6-mer frequency, TF over GST control); in the test with CRX, 1.32 fold enrichment (6-mer frequency, TF over GST control); in the test with ETV1 it was 1.16 fold enrichment (6-mer frequency, TF over GST control).
CCTTTG: the binding signal with FEV was 1.31 fold enrichment (6-mer frequency, TF over GST control); with ETV5 it was 1.3 fold enrichment (6-mer frequency, TF over GST control); in the test with HSF1 it was 1.21 fold enrichment (6-mer frequency, TF over GST control); with SPIC, 1.38 fold enrichment (6-mer frequency, TF over GST control); in the test with ELF4 it was 1.36 fold enrichment (6-mer frequency, TF over GST control); with ELK4, 1.19 fold enrichment (6-mer frequency, TF over GST control). Besides, the binding signal was 1.24 fold enrichment (6-mer frequency, TF over GST control) with ETV2; 1.27 fold enrichment (6-mer frequency, TF over GST control) with ELF3; 1.09 fold enrichment (6-mer frequency, TF over GST control) with CRX; 1.42 fold enrichment (6-mer frequency, TF over GST control) with ETV1.
For TACTTA, the binding signal with FEV was 1.12 fold enrichment (6-mer frequency, TF over GST control); with ETV5 it was 1.17 fold enrichment (6-mer frequency, TF over GST control); with HSF1, 1.7 fold enrichment (6-mer frequency, TF over GST control); with SPIC, 1.12 fold enrichment (6-mer frequency, TF over GST control); in the test with ELF4 it was 1.21 fold enrichment (6-mer frequency, TF over GST control); in the test with ELK4, 1.25 fold enrichment (6-mer frequency, TF over GST control). Further, the binding signal was 1.16 fold enrichment (6-mer frequency, TF over GST control) in the test with ETV2; 1.33 fold enrichment (6-mer frequency, TF over GST control) with ELF3; 2.6 fold enrichment (6-mer frequency, TF over GST control) with CRX; 1.24 fold enrichment (6-mer frequency, TF over GST control) in the test with ETV1.
Regarding GGCCTA, the binding signal with FEV was 1.19 fold enrichment (6-mer frequency, TF over GST control); with ETV5, 1.22 fold enrichment (6-mer frequency, TF over GST control); with HSF1, 1.33 fold enrichment (6-mer frequency, TF over GST control); with SPIC, 1.1 fold enrichment (6-mer frequency, TF over GST control); with ELF4, 1.25 fold enrichment (6-mer frequency, TF over GST control); with ELK4, 1.25 fold enrichment (6-mer frequency, TF over GST control). The binding signal in the test with ETV2 was 1.14 fold enrichment (6-mer frequency, TF over GST control); in the test with ELF3, 1.22 fold enrichment (6-mer frequency, TF over GST control); with CRX, 1.39 fold enrichment (6-mer frequency, TF over GST control); with ETV1, 1.2 fold enrichment (6-mer frequency, TF over GST control).
In the case of AATGAA, the binding signal with FEV is 1.11 fold enrichment (6-mer frequency, TF over GST control); with ETV5, 1.16 fold enrichment (6-mer frequency, TF over GST control); in the test with HSF1 it was 1.12 fold enrichment (6-mer frequency, TF over GST control); in the test with SPIC, 1.26 fold enrichment (6-mer frequency, TF over GST control); with ELF4, 1.2 fold enrichment (6-mer frequency, TF over GST control); with ELK4, 1.24 fold enrichment (6-mer frequency, TF over GST control). Also, the binding signal with ETV2 was 1.08 fold enrichment (6-mer frequency, TF over GST control); with ELF3, 1.24 fold enrichment (6-mer frequency, TF over GST control); in the test with CRX it was 1.03 fold enrichment (6-mer frequency, TF over GST control); in the test with ETV1, 1.17 fold enrichment (6-mer frequency, TF over GST control).
Take CATTCG: the binding signal with FEV is 1.17 fold enrichment (6-mer frequency, TF over GST control); with ETV5 it was 1.09 fold enrichment (6-mer frequency, TF over GST control); in the test with HSF1 it was 1.64 fold enrichment (6-mer frequency, TF over GST control); in the test with SPIC, 1.3 fold enrichment (6-mer frequency, TF over GST control); in the test with ELF4, 1.18 fold enrichment (6-mer frequency, TF over GST control); with ELK4 it was 1.05 fold enrichment (6-mer frequency, TF over GST control). The binding signal is 1.22 fold enrichment (6-mer frequency, TF over GST control) in the test with ETV2; 1.25 fold enrichment (6-mer frequency, TF over GST control) with ELF3; 1.14 fold enrichment (6-mer frequency, TF over GST control) in the test with CRX; 1.16 fold enrichment (6-mer frequency, TF over GST control) with ETV1.
For TTGATT, the binding signal with FEV is 1.18 fold enrichment (6-mer frequency, TF over GST control); with ETV5, 1.14 fold enrichment (6-mer frequency, TF over GST control); with HSF1 it was 1.32 fold enrichment (6-mer frequency, TF over GST control); with SPIC, 1.35 fold enrichment (6-mer frequency, TF over GST control); with ELF4, 1.25 fold enrichment (6-mer frequency, TF over GST control); with ELK4, 1.29 fold enrichment (6-mer frequency, TF over GST control). For the same sequence, the binding signal with ETV2 is 1.32 fold enrichment (6-mer frequency, TF over GST control); with ELF3 it was 1.25 fold enrichment (6-mer frequency, TF over GST control); in the test with CRX, 1.48 fold enrichment (6-mer frequency, TF over GST control); in the test with ETV1, 1.27 fold enrichment (6-mer frequency, TF over GST control).
